Among the data in the supplement of paper PMC4723716 are viability index values, retold here.

± gives the uncertainty stated by the source. The full ranking holds about 9,900 compounds; the median of “viability index relative to DMSO control” is about 1, and the lowest 2% start at about 0.85. The sample as a whole holds a higher share of the lowest values than the screen did.

The subject of this test is Plasmodium falciparum NF54 stage V gametocytes. The test is described as follows: viability index relative to DMSO control (fraction); higher = less gametocyte killing. As to conditions: 2.5 µM, incubation time: 72 h. The essentials: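 Compound at 2.5 µM was incubated for 72 hr at 37°C under low oxygen with P. falciparum NF54 stage V gametocytes (0.75% gametocytemia, 1.25% hematocrit, 10 µl, serum-free screening medium) in 1,536-well plates. Staining used 3 µl of 2.5 µM MitoTracker Red CMXRos plus 0.13% saponin for one to two hours, and red particles of 20–70 µm2 were counted in one imaged field per well. Each viability index is that count relative to the plate mean of solvent-only wells.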

Where [1] appears, read: library set: Broad Institute DOS.
The mark [2] stands for this setting: library set: Broad Institute Blood Stage.

Under setting [1], `CCC(=O)N1[C@H](CO)[C@@H]2c3ccccc3N(C(=O)c3cnccn3)C[C@@H]21` showed a viability index of 0.908 ± 0.3.

Under setting [1], `C[C@H](CO)N1C[C@H](C)[C@H](CN(C)Cc2cccc3c2OCCCO3)OCc2ccccc2-c2ccccc2C1=O` registered a viability index of 1.04 ± 0.039.

For `N#Cc1cccc(-c2ccc3c(c2)[C@H]2[C@H](CCN2S(=O)(=O)c2ccc(F)cc2)[C@H](CO)N3)c1`, under setting [1], the viability index came to 1.09 ± 0.017.

Turning to `COc1ccccc1C#Cc1ccc([C@@H]2[C@@H](C#N)N(C(=O)C3CCC3)[C@H]2CO)cc1`, under setting [1], the viability index is 1.03 ± 0.022.

Under setting [1], `CN(C)C(=O)c1cccc(-c2ccc([C@@H]3[C@@H]4CN(Cc5ccccc5F)C[C@H]3N4)cc2)c1` showed a viability index of 0.977 ± 0.016.

Turning to `COc1ccc2c3c([C@H](CO)N(Cc4ccncc4)C[C@]33CN(C3)C(=O)C3CCCCC3)n(C)c2c1`, the viability index under setting [1] came to 1.03 ± 0.079.

Compound `COc1cccc(C#Cc2ccc([C@H]3[C@@H](CO)N(C(=O)c4ccccn4)[C@H]3C#N)cc2)c1` returned a viability index under setting [1] of 0.8087 ± 0.0043.

As to `O=C(c1ccccc1F)N1CC(=O)N2[C@H](C1)[C@@H](c1ccc(-c3ccc(F)cc3)cc1)[C@@H]2CO`, the viability index under setting [2] was 0.86 ± 0.04.

On to `Cc1ccccc1S(=O)(=O)N1C[C@@H]2N[C@H](C1)[C@H]2c1ccc(-c2cccc(C#N)c2)cc1`, for which the viability index under setting [1] stood at 1.03 ± 0.033.

On to `CCC(=O)N1[C@H](CO)[C@H]2c3ccccc3N(S(=O)(=O)c3ccc(F)cc3)C[C@H]21`, for which the viability index under setting [1] amounted to 0.958 ± 0.067.

In turn, `C/C=C/c1ccc([C@H]2[C@@H](CNC(=O)CC3CC3)N(C(=O)CC)[C@H]2CO)cc1` displayed a viability index under setting [1] of 1.05 ± 0.054.

As for `O=C(C1CCC1)N1C[C@@H]2N[C@H](C1)[C@@H]2c1ccc(-c2cncnc2)cc1`, the viability index under setting [1] stood at 1.115 ± 0.0039.

Regarding `C/C=C/c1ccc([C@@H]2[C@@H](CO)N3C(=O)CN(S(=O)(=O)c4ccccc4)C[C@H]23)cc1`, the viability index under setting [1] was 1.11 ± 0.026.

As to `COc1ccccc1NC(=O)N1C[C@@H]2N[C@H](C1)[C@@H]2c1ccc(/C=C/c2ccccc2)cc1`, the viability index under setting [1] is 0.571 ± 0.027.

`O=C(Nc1ccccc1F)N1CC(=O)N2[C@@H](CO)[C@H](c3ccc(-c4cccnc4)cc3)[C@@H]2C1`: the viability index under setting [1] was found to be 1.08 ± 0.028.

`COc1ccc2c3c([C@@H](CO)N(Cc4ccncc4)C[C@]33CN(C3)C(=O)Nc3cccc(F)c3)n(C)c2c1` gave a viability index under setting [1] of 1 ± 0.16.

Take `COc1ccccc1C#Cc1ccc([C@H]2[C@@H](C#N)N(C(=O)C3CCC3)[C@@H]2CO)cc1`: the viability index under setting [1] was 1.05 ± 0.038.

`Cc1ccccc1-c1ccc([C@H]2[C@H]3CN(S(C)(=O)=O)CC(=O)N3[C@H]2CO)cc1` gave a viability index under setting [1] of 0.975 ± 0.047.

For `O=C(C[C@@H]1CC[C@@H]2NC[C@@H](O)COC[C@H]2O1)Nc1ccc(-c2ccccc2)cc1`, under setting [1], the viability index was determined as 1.06 ± 0.024.

Compound `Cc1ccc(S(=O)(=O)N(C)C[C@H]2Oc3cc(C#CC4CCCC4)ccc3S(=O)(=O)N([C@H](C)CO)C[C@H]2C)cc1` registered a viability index under setting [1] of 0.8771 ± 0.0037.

In turn, `CCCC(=O)Nc1ccc2c(c1)OC[C@H](C)N(CC1CCOCC1)C[C@@H](C)[C@H](OC)CN(C)C2=O` returned a viability index under setting [1] of 1.02 ± 0.039.

In turn, `Cc1ccccc1-c1ccc([C@H]2[C@@H](CO)N3CCCCN(S(=O)(=O)Cc4ccccc4)C[C@@H]23)cc1` registered a viability index under setting [1] of 0.991 ± 0.063.

In the case of `O=C(Nc1ccc(F)cc1)N1CC(=O)N2[C@@H](CO)[C@H](c3ccc(C#Cc4cccnc4)cc3)[C@@H]2C1`, under setting [1], the viability index was 1.11 ± 0.058.

On to `CN1CCN(C(=O)C[C@H]2CC[C@@H]3[C@H](COC[C@H](O)CN3C(=O)c3ccccc3F)O2)CC1`, for which the viability index under setting [1] stood at 0.986 ± 0.019.

The compound `COc1cccc(S(=O)(=O)N(C)C[C@H]2OCc3ccccc3-c3c(n(C)c4ccccc34)C(=O)N([C@@H](C)CO)C[C@@H]2C)c1` showed a viability index under setting [1] of 0.956 ± 0.013.

On to `COc1ccc2c3c([nH]c2c1)[C@H](CO)N(Cc1ccncc1)C[C@]31CN(C1)C(=O)CN(C)C`, for which the viability index under setting [1] turned out to be 1.04 ± 0.071.

For the compound `CCc1nc(N2[C@@H](C#N)[C@H](c3ccccc3-c3ccccc3C)[C@@H]2CO)sc1C`, under setting [1], the viability index worked out at 0.81 ± 0.063.

Under setting [2], `COc1ccccc1C#Cc1ccc([C@H]2[C@@H](CO)N(C(=O)C3CC3)[C@H]2C#N)cc1` had a viability index of 0.849 ± 0.047.

In the case of `COc1ccc(C(=O)Nc2ccc3c(c2)C(=O)N(C)[C@@H]2CC[C@@H](CC(=O)NCC4CC4)O[C@@H]2CO3)cc1`, under setting [1], the viability index came out at 1.03 ± 0.11.

Under setting [1], `N#Cc1cccc(-c2ccc3c(c2)[C@@H]2[C@@H](CCN2S(=O)(=O)c2ccc(F)cc2)[C@@H](CO)N3)c1` showed a viability index of 0.855 ± 0.011.

Consider `COc1ccc2c3c([C@@H](CO)N(Cc4nccs4)C[C@]33CCN(CC3)C(=O)CN(C)C)n(C)c2c1`, for which the viability index under setting [1] came out at 0.905 ± 0.039.

On to `CCC(=O)Nc1ccc2c(c1)C(=O)N(C)C[C@@H](OC)[C@@H](C)CN(Cc1nccs1)[C@H](C)CO2`, for which the viability index under setting [1] turned out to be 1.16 ± 0.082.

Regarding `COc1ccc(S(=O)(=O)Nc2ccc3c(c2)C(=O)N([C@H](C)CO)C[C@@H](C)[C@H](CN(C)S(=O)(=O)c2ccc(Cl)cc2)OCCCC[C@H](C)O3)cc1`, the viability index under setting [1] was found to be 0.823 ± 0.033.

On to `C[C@@H]1CN([C@H](C)CO)C(=O)c2cc(NS(=O)(=O)c3ccccc3)ccc2O[C@@H](C)CCCCO[C@@H]1CN(C)C(=O)C1CCCCC1`, for which, under setting [1], the viability index was found to be 1.01 ± 0.13.

`Cc1noc(C)c1S(=O)(=O)Nc1ccc2c(c1)C(=O)N([C@@H](C)CO)C[C@H](C)[C@H](CN(C)Cc1ccc(C(=O)O)cc1)OCCCC[C@H](C)O2` returned a viability index under setting [1] of 1.14 ± 0.051.

Turning to `C[C@@H]1CN([C@@H](C)CO)C(=O)c2c(c3ccccc3n2C)-c2ccccc2CO[C@H]1CN(C)C(=O)Nc1ccccc1C(F)(F)F`, the viability index under setting [1] was 0.805 ± 0.084.

`C[C@H](CO)N1C[C@H](C)[C@H](CN(C)C(=O)Nc2ccc(C(F)(F)F)cc2)Oc2ccc(NS(=O)(=O)c3ccc(Cl)cc3)cc2CC1=O`: under setting [1], the viability index stood at 1.009 ± 0.0083.
